The results in this text go back to the supplement of paper PMC7726561.

Over roughly 1,400 sequences, “thermal melting temperature (Tm) of peptide-HLA complex” has its median near 60; the lowest 2% begin near 45. The full list was thinned out, with the lowest values kept by preference.
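Also: lysates heated 10 min at 37–73 °C, complexes pulled down with pan-HLA I antibody, peptide signal by DIA-MS relative to 37 °C, Tm where half the complex is unfolded.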

This test has as its target HLA-B*07:02. The experiment in a line: thermal melting temperature (Tm) of peptide-HLA complex; higher = more thermostable pHLA complex. The conditions noted are these: C1R-B*07:02.
IPSIRNGIL: the thermal melting temperature is 62.8 °C.
Under KPRPIIPML stands 60.7 °C; under VPRPPSLLATL, 62.9 °C.
Under SPYPGLRLISL stands 62.1 °C; under SPSFPRPSL, 61.4 °C; under SPRAPVSPLKF, 59.5 °C.
SPRALTQPLGL registered a thermal melting temperature of 61.2 °C.
For RPYGVGLLI, the thermal melting temperature was determined as 59 °C.
In the case of FPRAPSTSDSV, the thermal melting temperature is 57.1 °C.
LPRSINTDTL gave a thermal melting temperature of 58.5 °C.
LPELKSTL registered a thermal melting temperature of 60.8 °C.
In turn, AVDPNRAVPL gave a thermal melting temperature of 60.5 °C.
In turn, HPRAPVLL had a thermal melting temperature of 59.5 °C.
On to HPVVSSVPL, for which the thermal melting temperature worked out at 57.8 °C.
FPKNIFAEL displayed a thermal melting temperature of 62.8 °C.
In turn, SPAPPLLHV returned a thermal melting temperature of 60.8 °C.
As to FPQHTIASL, the thermal melting temperature was 58.7 °C.
HPRSPNVLSV showed a thermal melting temperature of 57.6 °C.
GPHVPFTVF had a thermal melting temperature of 62.3 °C.
With QPRLFTMDL, the thermal melting temperature came to 60.2 °C.
TPQQGAQTSL yielded a thermal melting temperature of 40.5 °C.
The sequence SPNLRLLDL registered a thermal melting temperature of 63.4 °C.
Consider SPANLPAVL, for which the thermal melting temperature was 62.6 °C.
Under RPTGGVGAV stands 54.3 °C.
On to KPKFILSVL, for which the thermal melting temperature came to 62.7 °C.
In turn, TPEEVRLPL showed a thermal melting temperature of 62.1 °C.
In turn, RPTEGVQAL showed a thermal melting temperature of 54.3 °C.
The sequence WPHPPGPFL displayed a thermal melting temperature of 62.3 °C.
Sequence IPTKKSQVF had a thermal melting temperature of 58.9 °C.
Under VIAPVRAVL stands 59.2 °C; under TPQGFRSTL, 60 °C.
Turning to YPARYRPTAL, the thermal melting temperature came to 58.2 °C.
Under APRGTGIVSA stands 57.4 °C; under RPASGSPFQL, 52.6 °C.
In turn, MPYSNGRPAL showed a thermal melting temperature of 58.2 °C.
Sequence TPLGTRSGL had a thermal melting temperature of 55.6 °C.
In turn, IPDVKGAVL showed a thermal melting temperature of 58.7 °C.
As for SPAPRTAL, the figure is 57.4 °C; as for APYSRPKQL, 61.5 °C.
For QPATPGLGM, the thermal melting temperature came out at 57 °C.
KPYAHILSV had a thermal melting temperature of 55.5 °C.
As for YPFFRGVTI, the figure is 61.8 °C; as for RPFERTITM, 56.5 °C; as for GSISRIYL, 41.4 °C.
With NVRPPNTAL, the thermal melting temperature was found to be 56.8 °C.
SPIYISRII showed a thermal melting temperature of 58.8 °C.
Under GPRNVLLFL stands 55.1 °C; under VARPLSTAL, 59.6 °C; under SPKSPTAAL, 60.1 °C.
VPQESRFNL came in with a thermal melting temperature of 57.1 °C.
Under LPSPSPRISL stands 60.6 °C.
GPRSAQVAQSL: the thermal melting temperature is 40.4 °C.
The sequence IPRGADNLVAI gave a thermal melting temperature of 61.8 °C.
Under YPRPLLIAF stands 62 °C; under APSGTRVVQVL, 41.4 °C; under SPRTPVSPVKF, 59.3 °C.
